Results: PubChem BioAssay AID1851 (National Center for Advancing Translational Sciences (NCATS), 2009)
About 4,000 (25%) of roughly 16,000 compounds were called active. Inconclusive results (about 26%) are left out. Only a sample is shown. Unmarked numbers belong to inactive results. Calls follow the shape of the dose curve; as a rule, active = well fitted curve in the direction sought with a large enough effect; inconclusive = small, poorly fitted or top-dose-only effect, or effect the other way; inactive = no such curve, though single readings can be large or run the other way.

Each compound was assayed against Cytochrome P450 2C9 (Homo sapiens) (UniProt P11712) (assay: Cytochrome panel assay with activity outcomes). Details: recombinant CYP, pro-luciferin dealkylation, luminescence, p450-cyp2c9; series mostly up to 57.1 µM.
% is scaled to controls: 0 for no effect and ±100 for the full control effect.

Sequence of Cytochrome P450 2C9 (Homo sapiens) (P11712 whole entry, looked up): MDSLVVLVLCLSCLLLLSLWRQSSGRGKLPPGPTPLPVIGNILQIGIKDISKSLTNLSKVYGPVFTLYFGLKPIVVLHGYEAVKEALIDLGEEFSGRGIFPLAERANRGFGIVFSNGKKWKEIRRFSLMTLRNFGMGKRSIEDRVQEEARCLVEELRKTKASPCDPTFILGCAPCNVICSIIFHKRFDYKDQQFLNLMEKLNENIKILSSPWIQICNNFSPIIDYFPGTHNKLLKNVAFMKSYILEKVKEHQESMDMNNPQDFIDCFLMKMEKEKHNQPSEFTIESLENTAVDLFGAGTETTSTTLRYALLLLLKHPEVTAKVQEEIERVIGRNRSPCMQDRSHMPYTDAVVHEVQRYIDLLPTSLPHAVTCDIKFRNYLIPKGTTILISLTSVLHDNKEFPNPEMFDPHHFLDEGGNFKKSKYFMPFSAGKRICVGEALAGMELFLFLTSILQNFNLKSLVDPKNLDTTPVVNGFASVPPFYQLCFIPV

Structure (SMILES)	AC50	activity, negative = inhibition
O=c1sc2ccccc2n1CCCOc1ccccc1	12.6 µM (active)	
CC(Oc1ccc(Cl)cc1)c1ccnn1S(=O)(=O)c1ccccc1 (centres undefined)	7.94 µM (active)	
COc1ccc(/C(O)=C2/C(=O)C(=O)N(CCN3CCOCC3)C2c2ccc(C)cc2)cc1 (centres undefined)	inactive	
O=C(O)Cc1sc(-c2ccc(Cl)cc2)nc1-c1ccccc1	2 µM (active)	
O=c1c(-c2ccc(Cl)cc2)nc2cncnc2n1Cc1ccccc1Cl	inactive	
COC(=O)[C@@H]1CC[C@H](C)[C@@H](c2ccc(C)cc2)N1C(=O)c1ccc(/C=N\OC[C@@H](O)COCc2ccco2)cc1	3.98 µM (active)	
Cc1ccccc1-c1cncnc1NCc1cccs1		0.654% [at 2.29 µM]
CC(N)=NCCCC[C@H](N)C(=O)O	inactive	
CCOC(=O)N1CCC(NC(=O)CCC(=O)N2CCOc3ccccc32)CC1	inactive	
Cc1ccc(C(=O)CN(C(=O)c2ccc(Cl)cc2)N2C(=O)c3ccccc3C2=O)cc1	3.16 µM (active)	
C[C@@](N)(Cc1ccc(O)c(O)c1)C(=O)O	inactive	
Cc1ccccc1Cn1cnc2c(cnn2C(C)(C)C)c1=O	15.8 µM (active)	
COc1ccc(C2C(C#N)=C(N)OC3=C2C(=O)CC(C)(C)C3)c([N+](=O)[O-])c1OC (centres undefined)	1 µM (active)	
O=C(CCCCn1c(=S)[nH]c2ccsc2c1=O)NCc1ccco1	2.24 µM (active)	
CN(C)c1ncc2nc(-c3ccc(Cl)cc3)c(=O)n(Cc3ccc(F)cc3)c2n1	inactive	
COC(=O)c1sccc1NC(=O)CSc1ccccc1NS(=O)(=O)c1ccc(Cl)cc1	1.78 µM (active)	
CN(C(=O)c1cnc(N2CCN(c3ncccn3)CC2)c2ccccc12)c1ccc(Cl)cc1	5.01 µM (active)	
Clc1cccc(Nc2nnc(-c3ccccc3)c3ccccc23)c1	3.98 µM (active)	
CC1(C)CC(=O)c2cnc(N)nc2C1	inactive	
S=C(S)N1CCCC1	2 µM (active)	
O=C(O)/C=C\C=C/c1ccc2c(c1)OCO2		-5.25% [at 11.4 µM]
Cn1cccc1C(=O)N1CCC2(CCN(C(=O)Nc3ccccc3)CC2)CC1	inactive	

Structure (SMILES)	AC50	activity, negative = inhibition
Cc1ccc(Sc2nc(-c3ccccc3)ccc2C#N)cc1	7.94 µM (active)	
C/C(=C\C1CCCCC1)C(NC(=O)c1ccc(C(F)(F)F)cc1)c1ccc(-c2ccccc2)cc1 (centres undefined)	inactive	
COC(=O)CSc1nnc(-c2ccccc2OC)n1-c1ccc(C)cc1	inactive	
CCOc1ccc(CC(=O)C2C(=O)CCCC2=O)cc1OCC	7.08 µM (active)	
CCOC(=O)c1[nH]c(C)c(C(=O)OCC(=O)N2c3ccccc3CC2C)c1C (centres undefined)	25.1 µM (active)	
CCCN[C@@H](C)C(=O)Nc1ccccc1C	inactive	
Cn1c(=O)[nH]c(=O)c2c1nc(CN(Cc1ccccc1)Cc1ccccc1)n2CCN1CCOCC1	15.8 µM (active)	
O=C(CSc1nnc(SCc2cccc3ccccc23)s1)c1ccc2c(c1)OCO2	4.47 µM (active)	
CCNC(=S)NNC(=O)c1cc(C2CC2)nc2ccccc12	2 µM (active)	
Cn1cc(-c2nc3cnc(Oc4ccccc4)nc3n(Cc3cccs3)c2=O)c2ccccc21	inactive	
COc1ccccc1CN1CCCC2(CCN(C(=O)c3c(C)noc3C)CC2)C1	inactive	
Cn1c(=O)c(-c2ccc(Cl)cc2)nc2cnc(Oc3ccccc3)nc21	inactive	
CCOc1ccc(N=C2NC(=O)C(CC(=O)O)S2)cc1 (centres undefined)	inactive	
COc1ccccc1CN1CCC2(CC1)CCN(C(=O)c1ccco1)CC2	inactive	
CC(C)[C@H](CO)Nc1nc(Nc2ccc(C(=O)O)c(Cl)c2)c2ncn(C(C)C)c2n1	inactive	
CN(C)CCCNc1ncnc2nc[nH]c12		3.87% [at 11.4 µM]
C=CCN=C1CC(C)(C)CC(=O)/C1=C(\O)c1ccccc1	inactive	
COc1ccc2c(OC)c3ccoc3nc2c1OC	inactive	
FC(F)(F)c1cnc(N2CCC(=NOCc3ccc(Cl)cc3)CC2)c(Cl)c1	inactive	
CN(C)c1ccc(-c2cc(NCc3ccccc3)ncn2)cc1		-5.31% [at 2.29 µM]
CN(C)CCOC(=O)COc1ccc(Cl)cc1	inactive	
COc1cc(C2NC(=O)NC(O)(C(F)(F)F)C2C(=O)c2ccc(Cl)cc2)ccc1O (centres undefined)	inactive	

Structure (SMILES)	AC50	activity, negative = inhibition
COc1ccc(NC(=S)Nc2ccccc2)cc1		-15.3% [at 11.4 µM]
O=C1C2Sc3[nH]c(=O)sc3C(c3ccccc3)C2C(=O)N1c1ccccc1 (centres undefined)	12.6 µM (active)	
Cn1c2c(c(=O)n(C)c1=O)C1(C(=O)Nc3ccccc31)C(C#N)=C(N)O2 (centres undefined)	inactive	
O=S(=O)(c1ccccc1S(=O)(=O)N1CCCCC1)N1CCCCC1	28.2 µM (active)	
CC(=O)NCCc1ccc(O)c(O)c1	inactive	
CCOc1cc(/C=C2/NC(=O)N(CC(=O)Nc3cccc(C)c3)C2=O)ccc1OC	inactive	
Cc1ccc(NC(=O)CCSc2nnc3ccccn23)cc1	inactive	
O=C1CCCC2=C1C(c1ccc(OS(=O)(=O)c3ccc(Cl)cc3)cc1)C1=C(CCCC1=O)O2	7.08 µM (active)	
C[N+](C)(C)CCCCCNCC12CC3CC(CC(C3)C1)C2	inactive	
Cc1c(NC(=O)CSc2nnnn2C)c(=O)n(-c2ccccc2)n1C	inactive	
C[C@@H](C[N+](C)(C)C)OC(N)=O	inactive	
COc1cc(OC)c(C2N(c3cc(C)on3)C(=O)C3CCCN32)cc1OC (centres undefined)	inactive	
CCC(=O)Nc1ccc(NC(=O)CSc2nnnn2-c2cccnc2)cc1C	inactive	
CC[C@@]1(O)C(=O)COc2c1cc1n(c2=O)Cc2c-1nc1cccc(C(C)C)c1c2[Si](C)(C)C	inactive	
CC(=O)Nc1ccc(S(=O)(=O)NC2(C(F)(F)F)NC(=O)N(c3ccc(Cl)cc3)C2=O)cc1 (centres undefined)	10 µM (active)	
O=c1cc(CSc2nnc(-c3cccnc3)n2-c2ccccc2F)nc2sccn12	inactive	
CCOC(=O)NNC1CC(=O)N(c2ccc(OC)cc2)C1=O (centres undefined)	inactive	
CCSc1nnc(-c2ccc(Cl)cc2)c2ccccc12	2 µM (active)	
CCCCCc1nc2c(C#N)c(-c3ccc(Cl)cc3)ccn2n1	3.55 µM (active)	
CCCCCCCCSc1nnc(CSc2nc3nc(C)cc(C)n3n2)o1	17.8 µM (active)	
